Common to all, as to details: mRNA level, 48 h; actives raise or lower the signal
Read-out in test [1]: Protein phosphatase 2A (PPP2R4), PTPA (gene 5524)
The test can be described thus: LTEA_HepaRG_PPP2R4: Life Technologies and Expression Analysis (LTEA) Assay for Protein phosphatase 2A (PPP2R4) using HepaRG (AID 2283522). The method in brief: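 Gene-expression endpoint in HepaRG hepatic cells: 48 h treatment across eight half-log concentrations up to 100 uM in 0.5% DMSO. PPP2R4 mRNA by qRT-PCR, normalized to three endogenous control genes.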

Read-out in test [2]: Phosphatase and tensin (PTEN), PTEN (gene 5728)
The test can be described thus: LTEA_HepaRG_PTEN: Life Technologies and Expression Analysis (LTEA) Assay for Phosphatase and tensin (PTEN) using HepaRG (AID 2283523). The method in brief:
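HepaRG cells, 48 h after plating, exposed in duplicate for 48 h in serum-free induction medium to 8 half-log concentrations up to 100 uM (0.5% DMSO). PTEN mRNA by qRT-PCR, normalized to ACTB, GAPDH, POLR2A; bidirectional fit versus DMSO.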

Read-out in test [3]: solute carrier (SLC22A1), SLC22A1 (gene 6580)
The test can be described thus: LTEA_HepaRG_SLC22A1: Life Technologies and Expression Analysis (LTEA) Assay for solute carrier (SLC22A1) using HepaRG (AID 2283524). The method in brief: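 Differentiated human HepaRG cells in serum-free induction medium, exposed 48 h in duplicate to 8-point half-log series from 100 µM top in 0.5% DMSO. SLC22A1 mRNA by TaqMan qRT-PCR normalized to ACTB, GAPDH, POLR2A; bidirectional fit versus DMSO.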

Read-out in test [4]: Pyruvate Dehydrogenase Kinase 4 (PDK4), PDK4 (gene 5166)
Kind of test: LTEA_HepaRG_PDK4: Life Technologies and Expression Analysis (LTEA) Assay for Pyruvate Dehydrogenase Kinase 4 (PDK4) using HepaRG (AID 2283525). The method in brief:
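HepaRG cells plated 48 h, then switched to serum-free induction medium and exposed in duplicate for 48 h to 8 half-log concentrations from 100 uM in 0.5% DMSO. PDK4 mRNA measured by qRT-PCR, normalized to ACTB, GAPDH and POLR2A; bidirectional fit versus DMSO.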

Read-out in test [5]: NAD(P)H dehydrogenase [quinone] 1 (NQO1), NQO1 (gene 1728)
The test can be described thus: LTEA_HepaRG_NQO1: Life Technologies and Expression Analysis (LTEA) Assay for NAD(P)H dehydrogenase [quinone] 1 (NQO1) using HepaRG (AID 2283526). The method in brief:
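Human HepaRG hepatic cells received chemicals for 48 h in serum-free induction medium with 0.5% DMSO, up to 100 uM. Expression was assessed by TaqMan qRT-PCR against housekeeping controls and fitted bidirectionally against DMSO.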

Read-out in test [6]: Nuclear factor erythroid 2-related factor 2 (Homo sapiens) (UniProt Q16236)
The test can be described thus: LTEA_HepaRG_NFE2L2: Life Technologies and Expression Analysis (LTEA) Assay for Nuclear factor erythroid 2-related factor 2 (NFE2L2) Transcription Factor using HepaRG (AID 2283527).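 For outcome: TaqMan qRT-PCR transcript level normalised to ACTB GAPDH and POLR2A housekeeping genes.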 The method in brief:
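Differentiated human HepaRG cells, serum-free induction medium, exposed 48 h in duplicate to eight half-log concentrations up to 100 uM in 0.5% DMSO. NFE2L2 mRNA by Fluidigm TaqMan qRT-PCR, normalised to ACTB, GAPDH, POLR2A; bidirectional change versus DMSO.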

Read-out in test [7]: succinate dehydrogenase complex iron sulfur subunit B (SDHB), SDHB (gene 6390)
The test can be described thus: LTEA_HepaRG_SDHB: Life Technologies and Expression Analysis (LTEA) Assay for succinate dehydrogenase complex iron sulfur subunit B (SDHB) using HepaRG (AID 2283528). The method in brief: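 A human HepaRG culture in serum-free induction medium received test chemicals for 48 h over an eight-point range capped at 100 uM. SDHB expression change was quantified by qRT-PCR.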

Read-out in test [8]: Signal transducer and activator of transcription 3 (Homo sapiens) (UniProt P40763)
Kind of test: LTEA_HepaRG_STAT3: Life Technologies and Expression Analysis (LTEA) Assay for Signal transducer and activator of transcription (STAT3) using HepaRG (AID 2283529). The method in brief:
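Differentiated HepaRG cells, serum-free induction medium, dosed 48 h in duplicate, 8 half-log concentrations from 100 uM in 0.5% DMSO. STAT3 mRNA by qRT-PCR, normalised to ACTB, GAPDH, POLR2A; bidirectional fit versus DMSO.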

Read-out in test [9]: solute carrier (SLCO1B1), SLCO1B1 (gene 10599)
The test can be described thus: LTEA_HepaRG_SLCO1B1: Life Technologies and Expression Analysis (LTEA) Assay for solute carrier (SLCO1B1) using HepaRG (AID 2283530). The method in brief:
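Gain or loss of SLCO1B1 mRNA is fitted against the 0.5% DMSO vehicle in human HepaRG liver cells treated 48 h at up to 100 uM in half-log steps. Expression comes from qRT-PCR normalized to endogenous controls.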

Read-out in test [10]: sulfotransferase 2A1 (SULT2A1), SULT2A1 (gene 6822)
Kind of test: LTEA_HepaRG_SULT2A1: Life Technologies and Expression Analysis (LTEA) Assay for sulfotransferase 2A1 (SULT2A1) using HepaRG (AID 2283531). The method in brief:
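Cells were plated and cultured 48 h, switched to serum-free induction medium, then dosed in duplicate for 48 h (8 concentrations, max 100 uM). RNA was isolated and SULT2A1 expression measured by qRT-PCR; gain or loss of signal fitted relative to DMSO.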

Read-out in test [11]: Transforming Growth Factor (TGFB1), TGFB1 (gene 7040)
Kind of test: LTEA_HepaRG_TGFB1: Life Technologies and Expression Analysis (LTEA) Assay for Transforming Growth Factor (TGFB1) Transporter using HepaRG (AID 2283533). The method in brief: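 Expression change of TGFB1 in human HepaRG cells is measured after a 48 h chemical exposure, up to 100 uM in 0.5% DMSO vehicle. Curves are fitted in both directions relative to the DMSO baseline.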

Read-out in a further test: TIMP1, TIMP1 (gene 7076)
The test can be described thus: LTEA_HepaRG_TIMP1: Life Technologies and Expression Analysis (LTEA) Assay for TIMP1 using HepaRG (AID 2283534).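 For outcome: TaqMan qRT-PCR signal normalized to ACTB GAPDH and POLR2A housekeeping genes.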 The method in brief:
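We dosed human liver HepaRG cultures for 48 hours with up to 100 uM test chemical and measured TIMP1 expression by qRT-PCR. Activity in either direction is fitted relative to the 0.5% DMSO vehicle.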

Read-out in test [12]: Tumor necrosis factor receptor 1 (TNFRSF1A), TNFRSF1A (gene 7132)
The test can be described thus: LTEA_HepaRG_TNFRSF1A: Life Technologies and Expression Analysis (LTEA) Assay for Tumor necrosis factor receptor 1 (TNFRSF1A) using HepaRG (AID 2283535). The method in brief:
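Expression of TNFRSF1A in human HepaRG liver cells was measured by qRT-PCR 48 h after chemical dosing (maximum 100 uM). Bidirectional curve fitting used 0.5% DMSO as baseline.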

Read-out in test [13]: Thyroid Hormone Responsive (THRSP), THRSP (gene 7069)
The test can be described thus: LTEA_HepaRG_THRSP: Life Technologies and Expression Analysis (LTEA) Assay for Thyroid Hormone Responsive (THRSP) using HepaRG (AID 2283536). The method in brief: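 Differentiated HepaRG cells treated 48 h in serum-free induction medium with 8 half-log concentrations up to 100 uM (0.5% DMSO), duplicates. THRSP mRNA by TaqMan qRT-PCR normalised to ACTB, GAPDH, POLR2A; bidirectional fit versus DMSO.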

Read-out in test [14]: UDP glucuronosyltransferase (UGT1A1), UGT1A1 (gene 54658)
Kind of test: LTEA_HepaRG_UGT1A1: Life Technologies and Expression Analysis (LTEA) Assay for UDP glucuronosyltransferase (UGT1A1) using HepaRG (AID 2283538). The method in brief:
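Human liver HepaRG cultures receive test chemical for 48 h, up to 100 uM in 0.5% DMSO, with phenobarbital induction controls. UGT1A1 mRNA is measured by qRT-PCR and normalized to ACTB, GAPDH and POLR2A.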

Read-out in test [15]: UDP glucuronosyltransferase (UGT1A6), UGT1A6 (gene 54578)
Kind of test: LTEA_HepaRG_UGT1A6: Life Technologies and Expression Analysis (LTEA) Assay for UDP glucuronosyltransferase (UGT1A6) using HepaRG (AID 2283539). The method in brief: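 Endpoint is UGT1A6 transcript induction or loss in a human liver cell line, quantified by TaqMan qRT-PCR 48 h after dosing. Concentrations ran from 100 uM downward in half-log steps in 0.5% DMSO; activity was fitted in both directions versus vehicle.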

Read-out in test [16]: X-box binding protein 1 (XBP1), XBP1 (gene 7494)
The test can be described thus: LTEA_HepaRG_XBP1: Life Technologies and Expression Analysis (LTEA) Assay for X-box binding protein 1 (XBP1) using HepaRG (AID 2283540). The method in brief: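 Human HepaRG monolayers receive test chemical for 48 h across an eight-point half-log series starting at 100 uM. XBP1 mRNA gain or loss is scored against DMSO by qRT-PCR.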

Read-out in test [17]: Nuclear factor NF-kappa-B p105 subunit (Homo sapiens) (UniProt P19838)
The test can be described thus: LTEA_HepaRG_NFKB1: Life Technologies and Expression Analysis (LTEA) Assay for Nuclear Factor Kappa B Subunit 1 (NFKB1) using HepaRG (AID 2283521).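 Note: TaqMan qRT-PCR transcript normalised to ACTB GAPDH and POLR2A housekeeping genes.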 The method in brief:
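Human HepaRG cells receive eight half-log concentrations, highest 100 uM, for 48 h. NFKB1 expression is then quantified by qRT-PCR and analysed for up- or down-regulation relative to 0.5% DMSO vehicle.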

Read-out in test [18]: Cellular tumor antigen p53 (Homo sapiens) (UniProt P04637)
The test can be described thus: LTEA_HepaRG_TP53: Life Technologies and Expression Analysis (LTEA) Assay for Tumor Protein P53 (TP53) using HepaRG (AID 2283537). The method in brief:
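Gain or loss of TP53 mRNA signal is scored relative to 0.5% DMSO after 48 h chemical treatment of HepaRG liver cells, tested in duplicate at eight half-log concentrations up to 100 uM.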

The structures appear in SMILES notation. Activity calls are given as the source filed them. Rule for the calls: active = hit-call score of the fitted dose curve at least 0.9, where 1 is the maximum; inactive = score below 0.9.

Sequence of Signal transducer and activator of transcription 3 (Homo sapiens) (P40763 whole entry, looked up): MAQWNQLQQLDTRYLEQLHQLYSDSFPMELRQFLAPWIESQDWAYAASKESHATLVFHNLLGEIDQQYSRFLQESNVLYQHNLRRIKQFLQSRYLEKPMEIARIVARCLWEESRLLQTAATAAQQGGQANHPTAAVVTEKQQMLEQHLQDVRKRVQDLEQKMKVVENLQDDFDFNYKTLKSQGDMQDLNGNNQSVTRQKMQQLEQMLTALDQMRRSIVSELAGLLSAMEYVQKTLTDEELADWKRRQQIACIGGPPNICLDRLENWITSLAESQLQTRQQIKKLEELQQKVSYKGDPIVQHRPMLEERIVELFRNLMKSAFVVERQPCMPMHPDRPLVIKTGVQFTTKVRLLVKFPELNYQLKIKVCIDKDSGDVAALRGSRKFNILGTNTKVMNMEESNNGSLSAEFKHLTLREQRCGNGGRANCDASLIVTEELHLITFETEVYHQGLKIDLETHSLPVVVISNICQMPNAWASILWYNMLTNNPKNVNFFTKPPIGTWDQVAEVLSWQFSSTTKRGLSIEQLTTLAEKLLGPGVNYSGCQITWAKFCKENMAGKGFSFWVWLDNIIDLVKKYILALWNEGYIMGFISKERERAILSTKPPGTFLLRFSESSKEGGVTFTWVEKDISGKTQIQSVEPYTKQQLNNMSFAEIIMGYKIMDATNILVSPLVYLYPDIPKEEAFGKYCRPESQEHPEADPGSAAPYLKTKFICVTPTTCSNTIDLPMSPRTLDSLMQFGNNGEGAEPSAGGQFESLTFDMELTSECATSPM
Sequence of Nuclear factor erythroid 2-related factor 2 (Homo sapiens) (Q16236 whole entry, looked up): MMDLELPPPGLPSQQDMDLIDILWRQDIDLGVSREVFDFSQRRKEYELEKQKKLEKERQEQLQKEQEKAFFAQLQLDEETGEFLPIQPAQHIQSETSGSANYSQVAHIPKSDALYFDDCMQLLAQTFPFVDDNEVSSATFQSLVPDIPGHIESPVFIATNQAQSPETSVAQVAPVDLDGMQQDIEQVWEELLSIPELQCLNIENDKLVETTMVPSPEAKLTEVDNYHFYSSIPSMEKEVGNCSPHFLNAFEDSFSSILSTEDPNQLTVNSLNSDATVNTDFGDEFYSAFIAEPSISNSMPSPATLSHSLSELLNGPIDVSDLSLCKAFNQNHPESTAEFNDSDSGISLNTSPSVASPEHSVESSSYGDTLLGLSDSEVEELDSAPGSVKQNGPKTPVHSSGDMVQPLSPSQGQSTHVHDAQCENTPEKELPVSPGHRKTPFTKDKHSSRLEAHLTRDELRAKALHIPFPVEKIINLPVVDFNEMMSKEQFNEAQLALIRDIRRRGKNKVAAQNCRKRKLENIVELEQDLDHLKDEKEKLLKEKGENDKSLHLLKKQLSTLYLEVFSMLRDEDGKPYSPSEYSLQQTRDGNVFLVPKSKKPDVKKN
Sequence of Nuclear factor NF-kappa-B p105 subunit (Homo sapiens) (P19838 whole entry, looked up): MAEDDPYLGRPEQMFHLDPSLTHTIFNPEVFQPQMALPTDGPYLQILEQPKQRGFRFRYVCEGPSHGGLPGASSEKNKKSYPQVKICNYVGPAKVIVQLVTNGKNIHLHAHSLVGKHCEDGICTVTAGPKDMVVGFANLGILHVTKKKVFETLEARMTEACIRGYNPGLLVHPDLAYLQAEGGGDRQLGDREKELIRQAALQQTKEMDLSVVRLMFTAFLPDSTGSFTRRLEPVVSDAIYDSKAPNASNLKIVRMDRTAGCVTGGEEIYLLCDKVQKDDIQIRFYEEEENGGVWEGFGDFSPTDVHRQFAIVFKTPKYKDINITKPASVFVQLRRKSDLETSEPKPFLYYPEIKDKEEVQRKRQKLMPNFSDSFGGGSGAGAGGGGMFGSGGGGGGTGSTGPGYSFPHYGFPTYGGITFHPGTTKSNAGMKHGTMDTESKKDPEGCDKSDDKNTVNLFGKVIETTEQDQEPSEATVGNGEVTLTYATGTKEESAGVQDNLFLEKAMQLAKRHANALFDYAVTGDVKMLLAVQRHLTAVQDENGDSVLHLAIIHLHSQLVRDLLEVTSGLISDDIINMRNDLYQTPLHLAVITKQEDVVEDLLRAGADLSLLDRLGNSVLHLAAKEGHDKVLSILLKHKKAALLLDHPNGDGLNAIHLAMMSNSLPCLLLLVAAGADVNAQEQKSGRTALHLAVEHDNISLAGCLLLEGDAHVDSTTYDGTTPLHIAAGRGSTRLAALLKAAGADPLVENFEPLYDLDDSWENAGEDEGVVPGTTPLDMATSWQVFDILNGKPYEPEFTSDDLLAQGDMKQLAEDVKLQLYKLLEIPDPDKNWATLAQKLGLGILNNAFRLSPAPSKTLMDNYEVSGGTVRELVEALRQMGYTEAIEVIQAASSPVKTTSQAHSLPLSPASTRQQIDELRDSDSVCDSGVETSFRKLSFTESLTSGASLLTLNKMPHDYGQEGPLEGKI
Sequence of Cellular tumor antigen p53 (Homo sapiens) (P04637 whole entry, looked up): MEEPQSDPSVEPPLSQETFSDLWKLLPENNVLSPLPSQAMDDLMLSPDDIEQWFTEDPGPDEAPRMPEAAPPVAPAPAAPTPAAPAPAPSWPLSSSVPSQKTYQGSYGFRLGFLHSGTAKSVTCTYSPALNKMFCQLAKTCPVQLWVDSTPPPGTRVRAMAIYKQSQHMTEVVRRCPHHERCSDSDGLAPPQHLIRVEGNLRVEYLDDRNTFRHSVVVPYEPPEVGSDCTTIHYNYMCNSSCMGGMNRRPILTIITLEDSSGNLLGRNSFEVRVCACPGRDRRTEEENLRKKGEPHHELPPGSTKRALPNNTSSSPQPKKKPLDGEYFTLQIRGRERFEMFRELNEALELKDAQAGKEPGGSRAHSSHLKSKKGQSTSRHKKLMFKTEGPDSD

Consider `CN1CCC[C@H]1c1cccnc1`, for which the call in test [1], in [2], in test [3], in test [4], in [5] and in test [6] was inactive. Also, the outcome in test [7] is “inactive”; in test [8], “inactive”; in test [9], “inactive”; in [10], “inactive”; in [11] it was “inactive”; with TIMP1, TIMP1 (gene 7076), “inactive”. The molecule was classed as inactive in [12], in [13], in [14], in test [15] and in test [16].
On to `CC1=C(/C=C/C(C)=C/C=C/C(C)=C/C(=O)O)C(C)(C)CCC1`, for which the outcome in [17] was “inactive”; in test [2] it was “inactive”; in [8], “inactive”; in test [11], “inactive”; in the test with TIMP1, TIMP1 (gene 7076), “inactive”; in [12], “inactive”. In addition, the result in [13] and in test [16] was inactive. Besides, the AC50 is 22.9 µM (active) in test [3]; 33.8 µM (active) in [4]; 11 µM (active) in test [5]; 20.4 µM (active) in test [6]; 1.09 µM (active) in test [7]; 11.5 µM (active) in test [9]. The AC50 in [10] is 0.812 µM (active); in test [14] it was 13 µM (active); in [15], 16.9 µM (active).
Regarding `CCc1nn(C2CCCCC2)c2cc(C3(C#N)CCC(C(=O)O)CC3)ccc12` (centres undefined), the molecule was called inactive in test [17], in test [2], in test [5], in test [7], in test [8] and in test [12]. For the same molecule, the molecule was called inactive in test [15] and in test [16]. The AC50 in test [3] was 72.6 µM (active); in test [4], 33.6 µM (active); in test [6] it was 50 µM (active); in test [9] it was 56.2 µM (active); in [10] it was 80.4 µM (active); in test [11], 33.2 µM (active). Besides, the AC50 with TIMP1, TIMP1 (gene 7076) is 33.8 µM (active); in [13], 79.3 µM (active); in test [18] it was 50 µM (active); in test [14], 11.8 µM (active).
With `CCC(C)(C)C1CCC(O)CC1` (centres undefined), the outcome in [17], in [2], in [3], in [4], in [5] and in test [6] was inactive. For the same molecule, the outcome in test [7] was “inactive”; in test [8], “inactive”; in test [9], “inactive”; in test [10], “inactive”; in test [11], “inactive”; in the test with TIMP1, TIMP1 (gene 7076) it was “inactive”. Also, the outcome in [12], in test [13], in [14], in test [15] and in [16] was inactive.
